The source of these data is PubChem BioAssay (EPA / NIEHS).

Records with an inconclusive call do not appear. Calls of active or inactive are those of the source. The calls were made as follows: active = hit-call score of the fitted dose curve at least 0.9, where 1 is the maximum; inconclusive = response in the unintended direction; inactive = score below 0.9.

The target in assay [1] is Collagenase 3 (Homo sapiens) (UniProt P45452). Nature of the assay: NVS_ENZ_hMMP13: NovaScreen (NVS) Enzymatic Assay for human Matrix Metalloproteinase-13 (MMP13) (AID 2283182). Summed up: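 Recombinant MMP13 cleaving fluorescent substrate, cell-free, measured 1 h after dosing. Primary duplicate screen at 25 uM; actives tested in concentration-response up to 50 uM; loss of signal relative to DMSO.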

Assay [2] deals with human Matrix Metalloproteinase-2 (MMP2), MMP2 (gene 4313) (UniProt P08253). Nature of the assay: NVS_ENZ_hMMP2: NovaScreen (NVS) Enzymatic Assay for human Matrix Metalloproteinase-2 (MMP2) (AID 2283184). Summed up: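 Cell-free recombinant MMP2 activity with a fluorescent substrate, read 1 h after dosing. Primary screen in duplicate at 25 uM; actives then run in concentration series; loss of signal fitted versus DMSO.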

For assay [3], the target named is human Mitogen- and Stress-activated Protein Kinase-1 (Msk1), RPS6KA5 (gene 9252) (UniProt O75582). Nature of the assay: NVS_ENZ_hMsk1: NovaScreen (NVS) Enzymatic Assay for human Mitogen- and Stress-activated Protein Kinase-1 (Msk1) (AID 2283187). Summed up: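 Recombinant kinase with fluorescent substrate; product separated by electrophoretic mobility shift, read 1 h after dosing. Screened in duplicate at 25 uM; hits (e.g. ≥30% inhibition) tested in concentration–response up to 50 uM. DMSO baseline.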

The target of assay [4] is human NIMA (Never In Mitosis Gene A)-Related Kinase 2 (NEK2), NEK2 (gene 4751) (UniProt P51955). Nature of the assay: NVS_ENZ_hNEK2: NovaScreen (NVS) Enzymatic Assay for human NIMA (Never In Mitosis Gene A)-Related Kinase 2 (NEK2) (AID 2283188). Summed up: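 Cell-free NEK2 enzyme activity after 1 h exposure, read by fluorescence with electrophoretic mobility shift separating substrate and product. Primary screen in duplicate at 25 uM; actives then run as concentration series. Loss of signal versus DMSO scored.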

The target of assay [5] is human p21 Activated Kinase 4 (PAK4), PAK4 (gene 10298) (UniProt O96013). Nature of the assay: NVS_ENZ_hPAK4: NovaScreen (NVS) Enzymatic Assay for human p21 Activated Kinase 4 (PAK4) (AID 2283189). Summed up:
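Cell-free recombinant human PAK4 activity assay; fluorescent substrate and product separated by electrophoretic mobility shift, read 1 h after dosing. Initially tested in duplicate at 25 uM, relative to DMSO baseline.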

human Matrix Metalloproteinase-2 (MMP2), MMP2 (gene 4313), sequence (P08253 whole entry, looked up): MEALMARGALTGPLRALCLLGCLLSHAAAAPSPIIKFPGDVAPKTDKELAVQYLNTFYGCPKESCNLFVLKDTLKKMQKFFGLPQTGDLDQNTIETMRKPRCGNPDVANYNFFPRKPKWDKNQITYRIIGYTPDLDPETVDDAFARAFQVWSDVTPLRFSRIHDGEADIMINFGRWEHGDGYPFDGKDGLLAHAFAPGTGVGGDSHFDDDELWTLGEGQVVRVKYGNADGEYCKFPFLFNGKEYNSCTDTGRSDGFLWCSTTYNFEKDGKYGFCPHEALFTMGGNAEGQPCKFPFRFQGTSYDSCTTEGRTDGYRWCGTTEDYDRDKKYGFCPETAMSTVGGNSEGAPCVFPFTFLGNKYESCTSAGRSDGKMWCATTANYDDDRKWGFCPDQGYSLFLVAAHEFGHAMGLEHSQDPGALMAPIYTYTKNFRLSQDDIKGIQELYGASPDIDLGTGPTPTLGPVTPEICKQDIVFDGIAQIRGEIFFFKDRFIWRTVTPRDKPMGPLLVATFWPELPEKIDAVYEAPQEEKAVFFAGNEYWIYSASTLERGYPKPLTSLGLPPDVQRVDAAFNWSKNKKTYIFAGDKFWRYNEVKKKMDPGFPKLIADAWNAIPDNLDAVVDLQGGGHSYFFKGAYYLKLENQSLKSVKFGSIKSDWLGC
human Mitogen- and Stress-activated Protein Kinase-1 (Msk1), RPS6KA5 (gene 9252), sequence (O75582 whole entry, looked up): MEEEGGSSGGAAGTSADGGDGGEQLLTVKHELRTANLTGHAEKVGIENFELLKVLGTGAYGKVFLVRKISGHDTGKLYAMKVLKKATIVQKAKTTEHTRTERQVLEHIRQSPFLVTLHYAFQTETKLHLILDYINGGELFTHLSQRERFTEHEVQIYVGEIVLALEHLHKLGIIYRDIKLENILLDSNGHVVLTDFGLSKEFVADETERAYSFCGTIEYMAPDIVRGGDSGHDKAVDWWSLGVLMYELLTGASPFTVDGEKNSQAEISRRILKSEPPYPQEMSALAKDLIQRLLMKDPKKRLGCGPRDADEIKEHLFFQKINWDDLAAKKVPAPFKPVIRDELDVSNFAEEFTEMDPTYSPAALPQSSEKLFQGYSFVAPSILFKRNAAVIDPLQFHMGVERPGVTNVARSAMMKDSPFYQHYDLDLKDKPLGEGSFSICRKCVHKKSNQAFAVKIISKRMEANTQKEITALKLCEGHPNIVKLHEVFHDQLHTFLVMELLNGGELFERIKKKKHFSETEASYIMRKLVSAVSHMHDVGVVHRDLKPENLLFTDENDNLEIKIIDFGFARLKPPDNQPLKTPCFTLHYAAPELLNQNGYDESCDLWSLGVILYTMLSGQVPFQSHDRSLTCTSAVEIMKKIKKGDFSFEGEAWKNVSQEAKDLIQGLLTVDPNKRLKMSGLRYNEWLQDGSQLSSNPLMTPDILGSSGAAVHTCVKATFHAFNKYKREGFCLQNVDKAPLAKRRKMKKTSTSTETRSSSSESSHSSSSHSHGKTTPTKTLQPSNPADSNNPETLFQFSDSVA
human p21 Activated Kinase 4 (PAK4), PAK4 (gene 10298), sequence (O96013 whole entry, looked up): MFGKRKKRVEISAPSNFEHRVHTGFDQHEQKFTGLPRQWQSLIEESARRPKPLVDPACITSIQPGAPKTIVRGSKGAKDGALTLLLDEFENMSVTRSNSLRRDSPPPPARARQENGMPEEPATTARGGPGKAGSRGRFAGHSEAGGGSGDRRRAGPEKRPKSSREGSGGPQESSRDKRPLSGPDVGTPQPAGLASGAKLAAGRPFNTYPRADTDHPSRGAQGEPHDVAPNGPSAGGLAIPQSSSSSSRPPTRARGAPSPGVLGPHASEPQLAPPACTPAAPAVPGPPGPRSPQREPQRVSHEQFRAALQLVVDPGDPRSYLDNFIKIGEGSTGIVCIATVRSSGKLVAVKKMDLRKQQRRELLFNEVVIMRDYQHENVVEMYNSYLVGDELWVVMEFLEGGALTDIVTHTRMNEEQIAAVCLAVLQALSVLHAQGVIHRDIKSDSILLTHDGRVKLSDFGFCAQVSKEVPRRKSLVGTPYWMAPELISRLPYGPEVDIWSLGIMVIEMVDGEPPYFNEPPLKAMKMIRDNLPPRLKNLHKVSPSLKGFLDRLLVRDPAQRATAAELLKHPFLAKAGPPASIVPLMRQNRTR
human NIMA (Never In Mitosis Gene A)-Related Kinase 2 (NEK2), NEK2 (gene 4751), sequence (P51955 whole entry, looked up): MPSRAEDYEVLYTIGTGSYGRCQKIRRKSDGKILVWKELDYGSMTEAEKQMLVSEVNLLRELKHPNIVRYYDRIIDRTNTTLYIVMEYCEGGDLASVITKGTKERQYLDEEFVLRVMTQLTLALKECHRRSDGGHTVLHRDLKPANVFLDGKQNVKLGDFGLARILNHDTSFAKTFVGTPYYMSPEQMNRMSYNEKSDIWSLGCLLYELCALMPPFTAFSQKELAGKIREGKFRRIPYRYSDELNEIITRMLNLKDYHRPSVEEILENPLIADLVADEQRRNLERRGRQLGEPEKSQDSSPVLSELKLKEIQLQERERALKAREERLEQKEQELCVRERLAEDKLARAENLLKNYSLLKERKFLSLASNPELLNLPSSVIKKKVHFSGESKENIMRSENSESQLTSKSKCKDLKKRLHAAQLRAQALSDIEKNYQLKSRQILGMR

Regarding `CO/C=C(/C(=O)OC)c1ccccc1Oc1cc(Oc2ccccc2C#N)ncn1`, the result in assay [1] and in assay [2] was inactive.
As to `CCNc1nc(Cl)nc(NCC)n1`, in assay [2], the result was inactive.
In the case of `CCCN(CCC)c1c([N+](=O)[O-])cc(S(N)(=O)=O)cc1[N+](=O)[O-]`, the result in assay [3], in assay [4] and in assay [5] was inactive.
Consider `CNC(=S)S`, for which, in assay [3], the compound was classed as inactive.
